# The list is a sample of the results.
# aSyn 5UTR act – Activators via SNCA 5'UTR binding, MLPCN | alpha-synuclein 5'UTR reporter, activators screen | activity score, % (tested at 7.5 µM), hits read low | AID 1814, 2009 | hit rate 7.1% among 300,000; in the data active means activity score below about -60%
# * = called active by the depositor.
SMILES,aSyn 5UTR act
O=c1c2ccccc2cnn1CCOc1cccc(Br)c1,-153*
Oc1ccc(CN2CCN(c3ccccc3)CC2)c2cccnc12,80
Cc1nc(NCCOc2ccccc2)sc1C(=O)Nc1ccccc1,-88*
CC(=O)Nc1cccc(/C(C)=N/Nc2nc3ccccc3s2)c1,-224*
CCCN1CCc2c(sc(NC(=S)NC(=O)c3ccccc3)c2C#N)C1,-140*
Cc1cc(C)c2c(NC(=O)CCl)nn(C)c2n1,-65*
Cc1ccccc1OCCOc1cccc(/C=N/NC(=O)Cc2nnc(N)s2)c1,-84*
O=C(N/N=C/c1ccc(Cl)cc1)c1ccc2c(c1)OCO2,-396*
CCc1ccc(NC(=O)C2C3/C=C\CCCCC32)cc1 (stereo not given),-165*
c1cnc2ccc(-c3ccc4ncccc4c3)cc2c1,-84*
O=C(Cc1ccc(Cl)cc1)N1CCc2ccccc2C1,-160*
O=C(NC(=S)Nc1ccc2c(c1)OCO2)c1ccccc1,-199*
CCc1ccc2c(c1)C1(NN=C(c3cccc4ccccc34)S1)C(=O)N2 (stereo not given),76
CC(C)=CC(=O)OCc1cc([N+](=O)[O-])cc2c1OCOC2,-110*
Cc1ccc2nc(-c3sc4nc(C)cc(C)c4c3N)[nH]c2c1,-63*
C(=N\N1CCN(Cc2ccccc2)CC1)/c1ccccc1,-64*
Cc1c(C(=O)Nc2nc3ccccc3[nH]2)oc2ccc(Br)cc12,-158*
N/C(=N\OC(=O)C1CCCCC1)c1ccc(Cl)cc1,-138*
CCC(=O)n1nc(-c2ccc(OC)cc2)nc1SC,-92*
COc1cc(C(C)=O)ccc1OCc1cc(C(=O)N(C)CCC2CCCCO2)no1 (stereo not given),-188*
N#Cc1nc(-c2cccs2)oc1NCCc1ccccc1,-111*
Brc1ccc(-c2nnc(-c3ccccc3)c(N3CCSCC3)n2)cc1,-85*
CC(=O)Nc1ccc(NC(=O)C(C)OC(=O)/C(C#N)=C/c2ccc(N(C)C)cc2)cc1 (stereo not given),-85*
Cc1ccc(NC(=O)CSc2ncc(-c3ccccc3)n2C(=O)c2ccccc2)cc1,-64*
Cc1ccc(Nc2nc(-c3ccccc3)c(CC(=O)O)s2)cc1,-155*
SMILES,aSyn 5UTR act
Nc1nc(-c2ccccc2)cs1,-97*
O=C(COc1cccc2cccnc12)Nc1nccs1,-85*
N#C/C(=C\c1cn(Cc2cccc(F)c2)c2ccccc12)C(=O)NCc1ccco1,65
CCCCC(=O)NC(c1ccccc1Cl)c1ccc2cccnc2c1O (stereo not given),83
COc1ccc(OCc2cc(C(=O)N3CCSCC3)no2)c(Cl)c1,-108*
CCSc1nn2c(=O)c3ccccc3nc2s1,-120*
COc1ccc(NC(=O)C(=O)NCC(c2ccco2)N2CCc3ccccc32)cc1 (stereo not given),85
CS(=O)(=O)N1N=C(c2ccc(Br)cc2)CC1c1cccs1 (stereo not given),-117*
O=c1ccc2ccc(OCc3ccccc3)cc2o1,-80*
CCCCOC(=O)Nc1ccc(N2CCCCC2)cc1,-158*
Cc1ccc(NC(=O)Nc2ccccc2)nc1,-119*
Cn1c(CNc2ccc(F)cc2)nc2ccccc21,-123*
Cc1ccnc(NC(=S)NC(=O)c2ccco2)c1,-140*
COC(=O)CCN1CCc2cc(N=Nc3ccc([N+](=O)[O-])cc3)ccc21,-96*
COc1cc2c(C)nc3c(cnn3-c3ccccc3)c2cc1OC,-240*
O=C(Nc1ccc(-c2noc(-c3ccccc3F)n2)cc1)c1cccs1,-77*
COc1cccc(OCC(=O)O/N=C(\N)c2ccncc2)c1,-90*
CCn1c(C)nc2c(C)[n+](CC(=O)c3ccc(Br)cc3)ccc21,-106*
CC(C)c1ccc(-c2nnn(CCC(=O)O)n2)cc1,118
CSc1nc(-c2ccccc2)nc(NC(C)=O)c1C(C)=O,-62*
O=C(CCCCCN1C(=O)c2cccc3cccc(c23)C1=O)NCc1cccnc1,59
COC(=O)C1=C(NC(=O)c2ccc(C)c(C)c2)CCS1,-76*
CCOC(=O)C1CCN(C(=O)c2cc(COc3ccc(OC)c4ccccc34)on2)CC1,-124*
O=C(/C=C/c1ccc(Cl)c(Cl)c1)N1CCc2ccccc21,-241*
Cc1ccc(-c2cc(C(=O)NCc3cnn(C)c3C)c3cc(Br)ccc3n2)cc1,-64*
SMILES,aSyn 5UTR act
O=C(Nc1cc2c(cc1C(=O)O)OCCCO2)c1ccc(C(F)(F)F)cc1,-94*
COc1ccc(C(=O)CC(=O)c2ccccc2)cc1,-125*
S=C(Nc1ccccc1)Nc1nccs1,-177*
O=C(O)c1ccccc1CSc1nc2ccccc2o1,-114*
Cc1cccc(-c2nsc(SCC(=O)Nc3ccc4c(c3)OCO4)n2)c1,-96*
NNc1nc(-c2ccccc2)nc2sc3c(c12)CCCC3,-65*
O/N=C\c1cnc(N2CCN(c3ccccc3)CC2)s1,-75*
CCN1/C(=C/C(C)=C/c2sc3ccccc3[n+]2CC)Sc2ccccc21,100
Cc1nc(N2CCN(C(=O)c3ccco3)CC2)c2oc3ccccc3c2n1,-89*
COc1cccc(NC(=O)CC(=O)c2ccccc2)c1,-111*
O=[N+]([O-])c1cccc(-c2nc(-c3ccccc3)no2)c1,-134*
Clc1ccc(-c2nc(Cc3ccccc3)no2)cc1,-141*
O=C(Nc1nc2c(s1)CN(Cc1ccccc1)CC2)c1c(F)cccc1F,-82*
CC(C)(C)c1ccc(C(=O)O/N=C(\N)c2ccccn2)cc1,94
CC1=CN2C(=N)/C(=C/c3ccco3)C(=O)N=C2S1,-219*
Cc1cc(C)cc(C(=O)Nc2nc3ccccc3[nH]2)c1,-139*

# Assay outcomes from PubChem.
